Data: PubChem BioAssay
Active and inactive are the calls of the source.

Key:
[1] = E. coli DRC41 culture turbidity changes, primary screen, E. coli filamentation inducer project, strain DRC41, OD650, 48 h (AID 1152);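 note: E. coli MC1000 strain DRC41 lacking acrAB efflux pump and sulA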; conditions: E. coli DRC41 (acrAB sulA), higher = more signal, called active from +8 up or from −8 down
[2] = small-molecule binders of probe aLefty1, primary screen, biochemical, small-molecule microarray, 635/667 nm fluorescence (AID 1153); conditions: higher = more signal;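 note: score merges spot fluorescence with signal-to-noise ratio from the scanned slide images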
[3] = PSAC antagonists in infected red cells, primary screen, cell-based, P. falciparum Indochina, OD700, 1 h (AID 1154); conditions: P. falciparum Indochina infected RBC osmotic lysis, higher = more signal, called active from +8 up or from −8 down
[4] = PSAC antagonists in infected red cells, primary screen, cell-based, P. falciparum Indochina, OD700, 2 h (AID 1155);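 note: lysis reports solute entry through the parasite surface anion channel PSAC; channel blockers reduce lysis of infected cells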; conditions: P. falciparum Indochina infected erythrocytes, osmotic lysis OD700; higher = more signal, called active from +8 up or from −8 down
[5] = osmotic lysis modulators in infected erythrocytes, primary screen, PSAC antagonist project, cell-based, P. falciparum Indochina, OD700, 3 h (AID 1156); conditions: higher = more signal, called active from +8 up or from −8 down
[6] = PSAC antagonists in infected red cells, primary screen, cell-based, P. falciparum Indochina, OD700, 18 h (AID 1157); conditions: P. falciparum Indochina infected erythrocytes, osmotic lysis OD700, 18 h; higher = more signal, called active from +8 up or from −8 down
[7] = modulators of S6 phosphorylation in cells, primary screen, cell-based, A549, cytoblot, luminescence, serum-stimulated (AID 1158); conditions: A549 phospho-S6 cytoblot, 5 h, higher = more signal;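 note: serum-stimulated A549 lung adenocarcinoma cells; signal is phosphorylated S6 detected by cytoblot immunostaining with HRP secondary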
[8] = molecular target: NADPH oxidase 2 (Homo sapiens) (UniProt P04839); assay: NOX2-dependent H2O2 signal modulators, primary screen, NOX inhibitor project, cell-based, HEK293-NOX2, PMA-stimulated, Amplex Red fluorescence (AID 1159); conditions: 45 min, higher = more signal, called active from +8 up or from −8 down; note: test concentration not given here
[9] = molecular target: NADPH oxidase 4 (Homo sapiens) (UniProt Q9NPH5); assay: NOX4-dependent H2O2 signal modulators, primary screen, NOX inhibitor project, cell-based, HEK293-NOX4, tetracycline-induced, Amplex Red fluorescence (AID 1160); conditions: 45 min, higher = more signal, called active from +8 up or from −8 down
[10] = molecular target: NADPH oxidase 5 (Homo sapiens) (UniProt Q96PH1); assay: NOX5-dependent H2O2 signal modulators, primary screen, NOX inhibitor project, cell-based, HEK293-NOX5, Amplex Red fluorescence (AID 1161); conditions: HEK293-NOX5, ionomycin, 45 min, higher = more signal
[11] = A549 cell viability effects, profiling panel, calcein-AM fluorescence, 48 h, basal (AID 1162); conditions: higher = more signal; note: test concentration not given here
[12] = adipocyte viability effects, profiling panel, cell-based, 3T3-L1 adipocytes, calcein-AM fluorescence, 48 h, basal (AID 1163); conditions: 3T3-L1 adipocytes viability, higher = more signal; note: test concentration not given here
[13] = HepG2 cell viability effects, profiling panel, calcein-AM fluorescence, 48 h, basal (AID 1164); conditions: higher = more signal; note: test concentration not given here
[14] = MM1S cell viability effects, profiling panel, calcein-AM fluorescence, 48 h, basal (AID 1165); conditions: higher = more signal;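 note: viability of MM1S multiple myeloma cells under basal unstimulated conditions; test concentration not given here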
[15] = basal RPMI8226 viability, no added stimulus, profiling panel, cell-based, calcein-AM fluorescence, 48 h, PK04 Diversity Set (AID 1166); conditions: RPMI8226 myeloma viability, higher = more signal;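 note: cells grown under basal conditions without added stimulus; test concentration not given here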
[16] = basal HepG2 mitochondrial membrane potential changes, profiling panel, cell-based, JC-1 fluorescence, 24 h, 100 nL compound (AID 1167); conditions: higher = more signal; note: test concentration not given here
[17] = basal 3T3-L1 adipocyte mitochondrial potential changes, profiling panel, cell-based, JC-1 fluorescence, 3T3-L1 adipocytes, 24 h, 100 nL compound (AID 1168); conditions: JC-1 mitochondrial fluorescence, higher = more signal, called active from +8 up or from −8 down; note: test concentration not given here
[18] = basal RPMI8226 mitochondrial membrane potential changes, profiling panel, cell-based, JC-1 fluorescence, 24 h, 100 nL compound (AID 1169); conditions: RPMI8226 myeloma, JC-1 mitochondrial potential fluorescence, higher = more signal; note: test concentration not given here
[19] = basal MM1S mitochondrial membrane potential changes, profiling panel, cell-based, JC-1 fluorescence, 24 h, 100 nL compound (AID 1170); conditions: higher = more signal; note: test concentration not given here
[20] = A549 lung cancer cell viability effects, profiling panel, resazurin fluorescence, 24 h, PK04 Diversity Set (AID 1171); conditions: higher = more signal, called active from +8 up or from −8 down; note: test concentration not given here

Sequence of NADPH oxidase 4 (Homo sapiens) (Q9NPH5 whole entry, looked up): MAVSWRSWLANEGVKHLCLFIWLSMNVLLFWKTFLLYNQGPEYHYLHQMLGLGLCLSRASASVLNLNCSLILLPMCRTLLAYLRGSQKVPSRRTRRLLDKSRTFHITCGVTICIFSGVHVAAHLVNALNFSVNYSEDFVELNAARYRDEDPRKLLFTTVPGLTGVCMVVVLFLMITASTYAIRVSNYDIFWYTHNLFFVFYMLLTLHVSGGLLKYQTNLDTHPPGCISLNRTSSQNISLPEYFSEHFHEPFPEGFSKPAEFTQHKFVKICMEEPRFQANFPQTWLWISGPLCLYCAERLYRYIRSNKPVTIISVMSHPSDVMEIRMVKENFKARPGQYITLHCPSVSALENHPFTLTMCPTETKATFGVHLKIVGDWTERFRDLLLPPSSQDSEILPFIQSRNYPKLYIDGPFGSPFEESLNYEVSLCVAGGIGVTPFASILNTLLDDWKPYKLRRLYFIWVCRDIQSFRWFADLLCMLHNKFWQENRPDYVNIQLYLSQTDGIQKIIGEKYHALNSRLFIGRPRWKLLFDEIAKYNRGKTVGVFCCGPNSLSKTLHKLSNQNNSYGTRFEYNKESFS
Sequence of NADPH oxidase 5 (Homo sapiens) (Q96PH1 whole entry, looked up): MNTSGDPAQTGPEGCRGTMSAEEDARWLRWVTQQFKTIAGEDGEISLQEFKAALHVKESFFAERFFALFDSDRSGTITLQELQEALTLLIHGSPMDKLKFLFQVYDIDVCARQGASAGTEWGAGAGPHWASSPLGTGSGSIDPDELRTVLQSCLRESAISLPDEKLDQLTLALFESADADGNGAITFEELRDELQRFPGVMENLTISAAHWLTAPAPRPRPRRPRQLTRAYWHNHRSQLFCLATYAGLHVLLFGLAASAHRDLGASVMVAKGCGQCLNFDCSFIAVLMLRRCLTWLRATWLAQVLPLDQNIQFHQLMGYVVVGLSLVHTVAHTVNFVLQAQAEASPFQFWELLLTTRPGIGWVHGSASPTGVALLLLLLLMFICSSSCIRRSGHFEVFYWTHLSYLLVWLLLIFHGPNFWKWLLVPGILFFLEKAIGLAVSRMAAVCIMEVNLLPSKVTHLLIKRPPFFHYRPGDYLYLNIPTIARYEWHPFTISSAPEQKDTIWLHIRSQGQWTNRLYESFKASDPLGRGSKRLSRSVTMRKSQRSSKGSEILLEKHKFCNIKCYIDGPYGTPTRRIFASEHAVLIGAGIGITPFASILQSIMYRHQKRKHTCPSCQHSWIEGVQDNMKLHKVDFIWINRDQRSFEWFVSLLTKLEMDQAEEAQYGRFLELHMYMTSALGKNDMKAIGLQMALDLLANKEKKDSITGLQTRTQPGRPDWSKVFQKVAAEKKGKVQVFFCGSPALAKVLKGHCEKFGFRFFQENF
Sequence of NADPH oxidase 2 (Homo sapiens) (P04839 whole entry, looked up): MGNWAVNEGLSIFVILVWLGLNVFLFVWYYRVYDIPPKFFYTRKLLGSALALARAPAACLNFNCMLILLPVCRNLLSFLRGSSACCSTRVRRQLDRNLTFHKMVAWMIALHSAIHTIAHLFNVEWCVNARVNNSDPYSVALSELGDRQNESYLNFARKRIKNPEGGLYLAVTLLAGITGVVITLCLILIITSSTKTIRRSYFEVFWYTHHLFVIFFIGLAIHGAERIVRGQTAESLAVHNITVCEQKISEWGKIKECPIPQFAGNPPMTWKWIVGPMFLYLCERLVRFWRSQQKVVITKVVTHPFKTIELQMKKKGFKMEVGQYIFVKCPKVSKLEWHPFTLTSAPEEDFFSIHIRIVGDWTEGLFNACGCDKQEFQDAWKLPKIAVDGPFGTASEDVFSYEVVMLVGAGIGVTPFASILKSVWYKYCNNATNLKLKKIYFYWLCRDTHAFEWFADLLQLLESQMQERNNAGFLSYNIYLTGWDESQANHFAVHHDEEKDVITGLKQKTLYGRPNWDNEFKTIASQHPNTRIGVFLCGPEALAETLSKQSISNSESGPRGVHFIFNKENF

Row | Compound | z-score [1] | composite z-score [2] | z-score [3] | z-score [4] | z-score [5] | z-score [6] | z-score [7] | z-score [8] | z-score [9] | z-score [10] | z-score [11] | z-score [12] | z-score [13] | z-score [14] | z-score [15] | z-score [16] | z-score [17] | z-score [18] | z-score [19] | z-score [20]
1 | CCN1C(=O)[C@H]2[C@H]3[C@H](O)[C@H](O)CC(=NOC[C@@H](C)[C@H](OCc4ccccc4)C(C)C)[C@@H]3CC[C@H]2C1=O | 0.618 (inactive) | -0.144 | 0.551 (inactive) | 0.106 (inactive) | 0.061 (inactive) | 0.0723 (inactive) | -0.357 | -0.136 (inactive) | 0.338 (inactive) | -0.287 | -0.0364 | 0.387 | -0.755 | -1.76 | -1.24 | -1.39 | -2.19 (inactive) | -0.279 | -0.187 | -0.295 (inactive)
2 | CC(C)C[C@@H]1NC(=O)[C@H]2C[C@@H](C(=O)NCCCCCCN(C)C)[C@@H](c3cccc(OCCO)c3)N2C1=O | -0.054 (inactive) | 0.0816 | 4.3 (inactive) | 0.594 (inactive) | 1.04 (inactive) | 0.154 (inactive) | 0.0695 | 1.77 (inactive) | 1.07 (inactive) | 1.84 | -1.26 | 0.88 | -0.278 | 0.303 | 0.651 | -1.09 | -0.481 (inactive) | -0.0673 | -0.0169 | -0.21 (inactive)
3 | CC(CCN1CCCCc2nc(C)c(C)cc21)=NOC(C)CN1CCCc2nc(C)c(C)cc21 (stereo not given) | -1.7 (inactive) | 0.79 | 1.6 (inactive) | 0.549 (inactive) | -0.19 (inactive) | 0.488 (inactive) | -0.569 | -1 (inactive) | 0.11 (inactive) | -1.79 | -0.587 | -0.315 | -0.253 | -2.66 | -0.681 | 0.346 | -1.7 (inactive) | 0.133 | -0.269 | 0.37 (inactive)
4 | COC(=O)[C@]1(CO)N=C(c2ccc(OCCCO)cc2)O[C@@H]1c1ccccc1N=[N+]=[N-] | 0.248 (inactive) | 0.191 | 18.3 (active) | 2.32 (inactive) | 1.49 (inactive) | 0.742 (inactive) | -0.315 | -0.502 (inactive) | 0.0857 (inactive) | -0.514 | -0.0196 | 0.909 | 0.45 | 0.512 | -0.172 | -0.177 | -0.464 (inactive) | 0.392 | -0.471 | -0.276 (inactive)
5 | C[C@H]1Cc2c(-c3ccccc3)nc3c(c2CO1)CN(CCOc1ccccc1)CC3 | 0.503 (inactive) | -0.199 | 1.65 (inactive) | 0.407 (inactive) | 0.301 (inactive) | 0.0748 (inactive) | 0.426 | 0.17 (inactive) | -0.0187 (inactive) | -0.605 | 2.68 | 0.173 | 1.27 | 0.785 | 0.11 | 0.932 | 0.281 (inactive) | -0.324 | -0.439 | -0.31 (inactive)
6 | CO[C@H]([C@@H](C)[C@H](OC)c1ccccc1)[C@H](C)[C@@H](OC)[C@H](C)C(C)=O | -0.558 (inactive) | -0.288 | 0.815 (inactive) | 0.196 (inactive) | -0.181 (inactive) | 0.269 (inactive) | -0.2 | -0.0369 (inactive) | 0.0305 (inactive) | 0.447 | 1.29 | -0.305 | 0.278 | 0.48 | -0.345 | 0.0892 | 1.16 (inactive) | -0.141 | 0.692 | -0.0733 (inactive)
7 | CC(=O)OC[C@H]1O[C@H](CCON=C(C)CCC(=O)OC[C@H]2O[C@H](C#Cc3ccccc3)C=C[C@@H]2Oc2ccc(C)cc2)C=C[C@@H]1OC(C)=O | 0.604 (inactive) | 0.28 | 8.85 (active) | 1.43 (inactive) | 1.02 (inactive) | 0.931 (inactive) | -0.987 | -0.772 (inactive) | 0.384 (inactive) | -1.64 | -0.572 | 0.442 | 0.229 | -2.77 | -2.73 | -0.797 | -0.942 (inactive) | -0.199 | -0.738 | 0.016 (inactive)
8 | CC(C)CON=C1C[C@@H](O)[C@@H](O)[C@@H]2[C@@H]3C(=O)N([C@@H](C)c4ccccc4)C(=O)[C@@H]3CC[C@H]12 | 0.525 (inactive) | -0.192 | 3.27 (inactive) | 0.149 (inactive) | 1.43 (inactive) | 0.106 (inactive) | -0.414 | -3.44 (inactive) | 1.18 (inactive) | 0.197 | 0.58 | -0.297 | -0.0223 | 0.844 | 0.933 | 0.658 | 0.341 (inactive) | 0.53 | -1.32 | -0.511 (inactive)
9 | NC(=O)NCC#Cc1ccc2c(c1)[C@]1(C(=O)N2)[C@H](c2ccc(O)cc2)N2[C@H](c3ccccc3)[C@H](c3ccccc3)OC(=O)[C@H]2[C@@H]1C(=O)N1CCCCCCC1 | -0.403 (inactive) | 2.04 | 0.578 (inactive) | -0.175 (inactive) | 0.35 (inactive) | 0.197 (inactive) | 0.0459 | 1.71 (inactive) | 0.802 (inactive) | 1.2 | 1.21 | 0.139 | 1.23 | 0.561 | 0.597 | -1.08 | 1.04 (inactive) | -0.578 | -0.413 | -0.118 (inactive)
